Experimental data published in article PMC4336329 (PLoS ONE, 2015).
The whole screen tested about 310,000 compounds, of which about 14,000 (4.5%) showed an effect of 50% or more. Effects have a minus sign here. The list comes from a sample in which strong results are over-represented; it also holds similar structures and randomly drawn compounds.

target: human ether-à-go-go-related gene (hERG) potassium channel (human, UniProt Q12809); experiment: primary screen, population patch clamp on CHO cells stably expressing hERG; higher = less effect of the substance
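Further: peak tail current of the secondary pulse compared with the same well before compound.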

human ether-à-go-go-related gene (hERG) potassium channel, sequence (Q12809 whole entry, looked up): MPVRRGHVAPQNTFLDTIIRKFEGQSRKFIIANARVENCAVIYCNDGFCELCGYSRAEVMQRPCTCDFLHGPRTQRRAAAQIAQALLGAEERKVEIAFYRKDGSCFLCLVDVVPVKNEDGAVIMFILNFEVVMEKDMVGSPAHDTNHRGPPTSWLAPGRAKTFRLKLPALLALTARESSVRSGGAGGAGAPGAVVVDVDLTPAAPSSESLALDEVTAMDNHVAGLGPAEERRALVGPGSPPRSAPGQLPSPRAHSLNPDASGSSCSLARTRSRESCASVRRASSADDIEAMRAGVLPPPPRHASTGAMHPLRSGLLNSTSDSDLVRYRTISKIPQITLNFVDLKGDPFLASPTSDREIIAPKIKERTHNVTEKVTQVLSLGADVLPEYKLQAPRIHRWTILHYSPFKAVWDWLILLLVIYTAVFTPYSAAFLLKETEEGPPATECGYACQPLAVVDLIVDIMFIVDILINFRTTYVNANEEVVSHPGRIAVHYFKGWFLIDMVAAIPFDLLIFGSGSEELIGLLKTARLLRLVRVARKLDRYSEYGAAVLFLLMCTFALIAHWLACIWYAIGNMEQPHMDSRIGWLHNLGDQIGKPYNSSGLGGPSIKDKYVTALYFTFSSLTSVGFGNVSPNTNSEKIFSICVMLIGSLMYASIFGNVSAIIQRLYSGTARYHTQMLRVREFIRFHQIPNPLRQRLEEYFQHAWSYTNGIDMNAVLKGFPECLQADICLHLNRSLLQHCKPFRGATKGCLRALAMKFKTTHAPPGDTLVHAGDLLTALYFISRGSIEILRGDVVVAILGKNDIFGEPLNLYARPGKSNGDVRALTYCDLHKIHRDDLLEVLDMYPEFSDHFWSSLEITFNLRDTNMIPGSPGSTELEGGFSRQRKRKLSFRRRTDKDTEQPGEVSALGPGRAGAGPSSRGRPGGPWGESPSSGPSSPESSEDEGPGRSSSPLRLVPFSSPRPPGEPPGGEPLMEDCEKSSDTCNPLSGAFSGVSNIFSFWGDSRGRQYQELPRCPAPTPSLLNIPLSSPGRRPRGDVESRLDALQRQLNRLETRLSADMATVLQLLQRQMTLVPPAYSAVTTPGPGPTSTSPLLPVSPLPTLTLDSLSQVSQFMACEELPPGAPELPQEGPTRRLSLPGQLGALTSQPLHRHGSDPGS

| SMILES | hERG current change (%, negative = inhibition) at 10uM |
| --- | --- |
| Cc1nn(C)c(C(=O)N/N=C/c2cc3c(cc2Br)OCO3)c1Br | 11.2% |
| CCC(C)C(=O)Nc1ccc([N+](=O)[O-])cc1OC (centres unmarked) | 4.15% |
| COc1ccc(CNC(=O)CCSCc2cccc(Cl)c2)cc1 | -17% |
| CSCc1nnc(NC(=O)c2ccc(S(=O)(=O)N(C)C)cc2)o1 | 20.7% |
| Cc1nonc1C(=O)N1CCCC(N2CCN(c3ccc(F)cc3)CC2)C1 (centres unmarked) | -51.8% |
| COc1cccc(-c2nc(N3CCCC3)c3ccccc3n2)c1O | -5.65% |
| COc1cccc(OC)c1OCCN1CCCC1 | 15.8% |
| Cn1cc(CN2CCC(C(=O)Nc3cccc(-c4cscn4)c3)CC2)cn1 | 5.33% |
| O=C(Nc1cccc(C(F)(F)F)c1)C(Sc1ncnc2ccccc12)c1ccccc1 (centres unmarked) | 0.968% |
| O=C(O)CN1CCN(c2ncc(C(F)(F)F)cc2Cl)CC1 | 11.6% |
| CCOC(=O)N1CCN(CC(=O)Nc2cc(C)nn2-c2nc3ccccc3s2)CC1 | -23.3% |
| CSc1ncccc1C(=O)OCC(=O)Nc1cc(C(F)(F)F)ccc1N1CCOCC1 | -20.2% |
| COc1ccc(S(=O)(=O)Nc2ccc(S(=O)(=O)NCC3CCCO3)cc2)cc1 (centres unmarked) | 6.4% |
| CCC(CO)NCc1ccc(OCC(=O)Nc2cccc(C(F)(F)F)c2)c(OC)c1 (centres unmarked) | -43.6% |
| O=C(Nc1ccc(F)cc1F)c1cc(=O)n(-c2ccccc2)c(=O)[nH]1 | 6.37% |
| Cc1ccc(-n2ncc3c2CCCC3NC(=O)c2ccoc2)cc1C (centres unmarked) | -79.2% |
| Cn1c(NC(=O)C(C)(C)Oc2ccc(Cl)cc2)cc(=O)n(C)c1=O | -15% |
| CC(=O)N1CCN(c2nc(C)nc3sc4c(c23)CCC(C)C4)CC1 (centres unmarked) | -19.3% |
| Cc1ccccc1NC(=O)Cc1nc(COC(=O)c2ccc(Cl)c(S(N)(=O)=O)c2)cs1 | -60.9% |
| C=CCn1c(SCC(=O)N2CCN(c3ccc(F)cc3)CC2)nnc1-c1ccco1 | -70.2% |
| O=C(Nc1nccs1)C1CCN(S(=O)(=O)c2ccccc2)CC1 | -14.1% |

| SMILES | hERG current change (%, negative = inhibition) at 10uM |
| --- | --- |
| CCC(NC(=O)c1ccccc1O)c1ccccc1 (centres unmarked) | -33.3% |
| COc1ccc(OCC(O)Cn2ccnc2C)cc1 (centres unmarked) | 5.09% |
| CC1(C)CC(=O)C(C=NCCN2CCN(C(=O)Cc3ccc(F)cc3)CC2)=C(O)C1 | -23.5% |
| COCc1cc(Sc2cccc(Cl)c2Cl)nc(-c2ccccc2)n1 | 9.15% |
| O=C(COc1cccc([N+](=O)[O-])c1)NN1C(=O)c2ccccc2C1=O | -5.95% |
| CC(=O)N1CCN(Cc2nc3cc(NC(=O)c4ccccc4C)ccc3n2C)CC1 | 10.2% |
| COC(=O)c1cccnc1SCc1ccccc1 | -14.9% |
| CN(C)Cc1c(C(=O)N/N=C/CCc2ccccc2)nnn1-c1nonc1N | -31.1% |
| CCN(CC)CC#CCC(O)(c1ccccc1)c1ccc(Br)cc1.Cl (centres unmarked) | -50.1% |
| COc1cccc(-n2ccnc2SCC(=O)Nc2cc(C)on2)c1 | 14.1% |
| CC(=O)N1CCN(c2ccc(Nc3ncnc4c3oc3ccccc34)cc2)CC1.Cl | -65.9% |
| COc1cccc(CN2CCN(C(=O)c3cc(-c4ccccn4)nc4ccc(Cl)cc34)CC2)c1 | 17.1% |
| CCN(c1ccccc1)S(=O)(=O)c1ccc(Cl)c(C(=O)OCC(=O)c2[nH]c(C)c(C(C)=O)c2C)c1 | -22.6% |
| CCN(CC(=O)NCc1ccc(F)cc1)C(=O)COc1ccc(C)c(C)c1 | -53.6% |
| Cc1cccc(OCC(=O)N2CCN(C(=O)c3cccs3)CC2)c1 | -7.23% |
| CCOc1ccc(CCNC(=O)c2ccc(CS(=O)Cc3cccc(Cl)c3)o2)cc1 (centres unmarked) | -76% |
| O=C(c1cc(=O)c2cc(Cl)ccc2o1)N1CCN(Cc2ccccc2)CC1 | -70.8% |
| COCCNC(=S)N(CCCN(C)C)Cc1cc2cc3c(cc2[nH]c1=O)OCCO3 | 24.9% |
| O=C(Cn1cnc2scc(-c3ccccc3)c2c1=O)NCc1ccco1 | -24.9% |
| O=C(c1cccs1)C1CN2CCC1CC2 (centres unmarked) | -4.77% |
| CCCCNC(=O)c1ccc(N2CCC3(CC2)OCCO3)c([N+](=O)[O-])c1 | -22.2% |

| SMILES | hERG current change (%, negative = inhibition) at 10uM |
| --- | --- |
| CCc1nnc(NC(=O)CSc2nnc(-c3ccco3)n2CCOC)s1 | 9.29% |
| COc1ccc(N2CCC(CNC(=S)Nc3c(C)cccc3C)C2)cc1 (centres unmarked) | -4.72% |
| COC(=O)c1ccc(COC(=O)CNC(=O)c2ccco2)cc1 | 17.3% |
| Clc1ccc(Cc2ccccc2)nn1 | 4.59% |
| CCOC(=O)c1c[nH]c2c(C)ccc(Cl)c2c1=O | 20.9% |
| CCOc1ncccc1C(=O)Nc1cccc(-c2nnc3n2CCCCC3)c1 | -19.6% |
| COc1ccc(C2C3(C#N)C(N)=NC(OC)(OC)C23C#N)cc1 (centres unmarked) | -53.4% |
| O=C(O)/C=C/c1cn(-c2ccccc2)nc1-c1ccc2c(c1)OCCO2 | 10.1% |
| O=C(COc1ccccc1[N+](=O)[O-])Nc1ccccc1N1CCCC1 | -29.1% |
| COc1ccccc1/C=N\Nc1ccccc1[N+](=O)[O-] | 21.7% |
| CCOC(=O)C1(CCc2ccccc2)CCN(C(=O)CCc2cnccn2)CC1 | -66.5% |
| CC(C)NC(=O)CSc1nnc(-c2ccc(C(C)(C)C)cc2)n1C | -7.38% |
| Cc1ccccc1-n1c(Cc2cccs2)n[nH]c1=S | 14.3% |
| CC(=O)N1N=C(c2cccc([N+](=O)[O-])c2)OC1c1ccccc1Cl (centres unmarked) | -25.8% |
| Cc1cc(NC(=O)CCC(=O)N(CC(=O)NCC2CCCO2)c2ccc(C)c(C)c2)no1 (centres unmarked) | 8.68% |
| Cc1ccc(NC(=O)CC(=O)Nc2ccc(C)c(C)c2)cc1C | 11.7% |
| Cc1ccc(Oc2ccccc2NC(=O)CN2C(=O)NC3(CCCC3)C2=O)cc1 | 11% |
| COc1ccc2c(c1)[nH]c1c(N3CCN(Cc4ccc5c(c4)OCO5)CC3)ncnc12 | -74% |
| O=C(NC1CCCCC1)c1cc(-c2cccc(Cl)c2)on1 | 11.7% |
| CCOC(=O)CNC(=S)N(CCCN1CCCC1)Cc1cccs1 | -53.6% |
